# Screen size: about 410,000 compounds; about 18,000 (4.4%) were called active. About 7% were inconclusive and are not listed. For the sample, actives were picked, then their nearest neighbours and some compounds at random. A number with no mark means an inactive call. Rule as the data show it: active = activity change below about -60%; inconclusive = no clear call, values can overlap the other calls; inactive = above about -39%.
# Test: qHTS Assay for inhibitors of the human cytomegalovirus (HCMV)
# Conditions: HFF cells, HCMV-luciferase reporter, 72 h; at 57.5 µM; active compounds read low
# Description: NCGC Assay Overview: Infection with human cytomegalovirus (HCMV) continues to pose significant threats for pregnant women and immunocompromised hosts. HCMV causes serious morbidity and mortality in transplant recipients, and congenital HCMV is the leading infectious cause of mental retardation and deafness in children. In the 1990s, the annual costs associated with the disease burden of congenital CMV were estimated at around $2 billion. A HCMV vaccine is not available yet and HCMV therapies result in intolerable side effects and emergence of drug resistant viruses. […] Towards this goal we have developed and characterized a luciferase HCMV reporter that was initially used in 96 well plates and then optimized to 1536-well plates for utilization in screening of the MLSMR collection, the NGCG diversity collection and the NCGC Pharmaceutical Collection of approved and investigational drugs.
# NCGC Assay Protocol Summary:
# This is a cell-based assay for HCMV inhibition in HFFs cells. The screening used 2 compound doses and the HCMV-luciferase at MOI of 1 PFU/cell. Cells were treated and infected with HCMV. At 72 h post infection cell lysates were collected and luciferase activity was determined using the Glomax-Multi + Detection System (Promega, Madison, WI). Data were normalized to the controls for basal activity (buffer only) and known HCMV inhibitors Salinmoycin.
# 1536-well assay protocol for the assay:
# (1) Add 3 ul CMV/HFF cell culture. 1000 cells/well in DMEM nirmal media.
# (2) Incubate 16 hr at 37C.
# (3) Add 23 nl control compound, 10uM of Salinomycin.
# (4) Add 23 nl compounds in DMSO solution.
# (5) Add 3 ul CMV suspension. Final 1 puf/ul, Virus stock 2000pfu/ul
# (6) Incubate 72 hrs at 37C.
# (7) Add 4 ul OneGlo Luc Reagent.
# (8) Incubate 5 min at room temperature.
# % is scaled to controls: 0 for no effect and ±100 for the full control effect.
row,Structure (SMILES),"activity change, negative = inhibition"
1,Clc1ccc2nc(-c3ccccc3)nc(C(Cl)Cl)c2c1,-78.3% (active)
2,O=C1C(C=NCC2CCCO2)=C(O)c2ccccc21 (configuration not stated),69.7%
3,COc1ccc(CCNC(=O)Cn2c(=O)n(-c3ccccc3)c(=O)c3c(C)c(C)sc32)cc1OC,-11.6%
4,COC(=O)C1=C(C(=O)OC)[C@@H]2N(C)c3ccccc3[C@@]23C[C@@H](C(=O)OC)N(C(C)=O)C3=N1,-27%
5,O=C(COC(=O)c1ccccc1F)Nc1cc(S(=O)(=O)N2CCOCC2)ccc1N1CCCC1,-28.5%
6,CCC(=O)Nc1ccc(C)cc1-c1nc2ccccc2n(Cc2ccccc2)c1=O,13.6%
7,COc1ccc(OC)c(CCNc2nc3cnc(-c4cccc(Oc5ccccc5)c4)cc3n2C)c1,-30.5%
8,Cc1cccc(C(=O)OCC(=O)NC(C)C2CC3CCC2C3)c1O (configuration not stated),50.9%
9,CCOC(=O)c1c(-c2cccc(N)c2)cn2ccccc12,17.2%
10,Cc1cccc(N2CCN(S(=O)(=O)c3ccc(-c4cc(C)no4)s3)CC2C)c1 (configuration not stated),15.2%
11,CCN(CCCNC(=O)c1c(C)oc2ncn(CC(C)C)c(=O)c12)Cc1ccccc1,-5.33%
12,CCN(C(=O)COC(=O)Cc1c(F)cccc1Cl)c1c(N)n(Cc2ccccc2)c(=O)[nH]c1=O,2.58%
13,COC(=O)c1ccc(Cn2c(SCC(=O)N(C)c3ccccc3)nc3ccccc32)cc1,-6.59%
14,CC1(C)CCSC(/C=C/c2ccccc2)=N1,-97.3% (active)
15,COc1ccc(NS(=O)(=O)c2ccc(NC(=O)c3ccc(N(C)S(C)(=O)=O)cc3)cc2)cc1,-94.5% (active)
16,CCOc1ccc(-c2nonc2NC(=O)c2oc3ccc(C)cc3c2C)cc1OCC,5.37%
17,CCCCOC(=O)CSc1ncnc2sc3c(c12)CCC(C)C3 (configuration not stated),-8.12%
18,O=C(CCS(=O)(=O)c1ccc2c(c1)NC(=O)CO2)Nc1cccc(C(F)(F)F)c1,-106% (active)
19,C=CCC[C@@H](CCCCC)OC(=O)/C=C/[C@@H](O)[C@H](O)C[C@H](O)CC=C,-0.272%

row,Structure (SMILES),"activity change, negative = inhibition"
1,CN=c1scc(-c2cc(OC)ccc2OC)n1/N=C/c1c(C)[nH]c2ccccc12,-85.5% (active)
2,O=C(OCc1nc2ccccc2[nH]1)C1CCCCC1,4.12%
3,CC(=O)NN1C(=O)c2ccccc2NC1c1ccccc1 (configuration not stated),44.7%
4,CCc1ccccc1NC(=O)c1ccc2nc(CCc3ccccc3)oc2c1,30%
5,CCc1ccc(C2=CC(=O)CC(C)(C)C2=O)cc1,-23%
6,CC1CN(CCOc2ccccc2[N+](=O)[O-])CC(C)O1 (configuration not stated),-21.7%
7,CN(c1ccccc1)S(=O)(=O)c1ccc(C(=O)N2CCN(c3ccccc3Cl)CC2)cc1,-25.5%
8,O=C(NC1CCN(Cc2ccccc2)CC1)c1ccc(Cn2c(=O)c3ccccc3n(Cc3cccc(F)c3)c2=O)cc1,-15.8%
9,CCCSC1=C(C#N)C(c2ccccc2C)C(C(=O)OC)C(=O)N1 (configuration not stated),-10.3%
10,Cc1ccc(Cc2nnc(SCC(=O)Nc3ccccc3C)[nH]c2=O)cc1,-1.67%
11,COc1ccc(NC(=O)C2(C)Cc3c(-c4cccc(NC(C)=O)c4)ccnc3O2)cc1OC (configuration not stated),16%
12,Cc1ccc(C(=O)C[n+]2cc(-c3ccccc3)n3c2CCCCC3)cc1,-92.1% (active)
13,O=C(CC(NCc1cccnc1)C(=O)O)Nc1ccc(O)cc1 (configuration not stated),5.47%
14,Cc1cc(Br)ccc1NC(=S)NC1CCCC1,-24.2%
15,COC(=O)[C@@]1(Cc2ccc(F)cc2)[C@H]2c3cc(C(=O)N(C)C)n(CCc4c[nH]c5ccc(OC)cc45)c3C[C@H]2CN1C(=O)c1ccccc1,-82.3% (active)
16,CCOc1cccc(C(=O)Nc2nnc(S(=O)(=O)N(C)c3ccc(C)cc3)s2)c1,-25.8%
17,COc1ccc(OCc2n[nH]c(=S)n2N)cc1,39.1%
18,Cc1ccc(-c2nnc(Nc3ccc(C(=O)N(C)C)cc3)c3ccccc23)cc1S(N)(=O)=O,-17.4%
19,CCCCOc1ccc(CNC(=O)c2ccc3c(c2)N(C)C(=O)C2CCCCN32)cc1 (configuration not stated),25.7%

row,Structure (SMILES),"activity change, negative = inhibition"
1,CCNC(=O)C1(C)CCCN1C(=O)c1ccc(N(C)C)cc1 (configuration not stated),-8.81%
2,Clc1ccc(-c2cc(COc3ccccc3)no2)cc1Cl,0.868%
3,CC1CCCCC1NC(=O)/C(C#N)=C/C=C/c1ccccc1[N+](=O)[O-] (configuration not stated),-109% (active)
4,O=S1(=O)CC(N2CCSCC2)CN1Cc1cn(Cc2cccc(Cl)c2)nn1 (configuration not stated),-0.598%
5,CC(=O)N1CCc2cc(S(=O)(=O)NC(Cc3ccccc3)C(=O)NCc3ccc(C)cc3)ccc21 (configuration not stated),-12.2%
6,COC1=C[C@@H]2[C@@H]3Cc4ccc(OC)c(O)c4[C@]2(CCN3C)CC1=O,-68% (active)
7,Cc1nn(CC(=O)O)c(=O)c2cc3cc(F)ccc3n12,31%
8,Fc1ccccc1CCNc1nnnn1-c1ccccc1,-28.9%
9,COc1ccc(CCNC(=O)COC(=O)Cc2cc(OC)c(OC)c(OC)c2)cc1,-11.8%
10,CCCN(CCC)CCNC(=O)Cn1cnc2sc(C)c(S(=O)(=O)N3CCC(C)CC3)c2c1=O,3.59%
11,S=C(NCC1COc2ccccc2O1)Nc1ccc(Br)cc1 (configuration not stated),-67.8% (active)
12,COc1ccc(C(=O)NC2CCCc3c2cnn3-c2cccc(C)c2C)c(OC)n1 (configuration not stated),-87% (active)
13,O=C(O)CC(SCC(=O)Nc1ccc(Br)cc1)C(=O)O (configuration not stated),-19%
14,Cc1ccc(Cl)cc1N1CCN(C(=O)CN2C(=O)COc3ccc(S(=O)(=O)N4CCOCC4)cc32)CC1,6.7%
15,COc1cc(C(=O)N2CCC(c3ccncc3)CC2)cc(OC)c1OC,18%
16,Cc1ccc(Cl)cc1N1CCN(C(=O)c2cccn3c(=O)c4cc(Cl)ccc4nc23)CC1,-4.38%
17,COc1cc(OC)c(N(C)C(=O)c2cc3c(=O)oc4ccccc4c3s2)cc1Cl,-8.12%
18,COc1ccc(N(C(=O)c2snc(C(N)=O)c2N)C(C(=O)NC2CCCC2)c2ccco2)cc1OC (configuration not stated),-8.05%
19,Cc1cccc(N2CCN(C(=O)c3cnc(N4CCCC4)nc3C)CC2)c1C,-23.5%
